Legend:
[1] = target: T1, Serine/threonine-protein kinase haspin (Homo sapiens) (UniProt Q8TF76); settings: at 1 µM
T1 sequence (whole entry): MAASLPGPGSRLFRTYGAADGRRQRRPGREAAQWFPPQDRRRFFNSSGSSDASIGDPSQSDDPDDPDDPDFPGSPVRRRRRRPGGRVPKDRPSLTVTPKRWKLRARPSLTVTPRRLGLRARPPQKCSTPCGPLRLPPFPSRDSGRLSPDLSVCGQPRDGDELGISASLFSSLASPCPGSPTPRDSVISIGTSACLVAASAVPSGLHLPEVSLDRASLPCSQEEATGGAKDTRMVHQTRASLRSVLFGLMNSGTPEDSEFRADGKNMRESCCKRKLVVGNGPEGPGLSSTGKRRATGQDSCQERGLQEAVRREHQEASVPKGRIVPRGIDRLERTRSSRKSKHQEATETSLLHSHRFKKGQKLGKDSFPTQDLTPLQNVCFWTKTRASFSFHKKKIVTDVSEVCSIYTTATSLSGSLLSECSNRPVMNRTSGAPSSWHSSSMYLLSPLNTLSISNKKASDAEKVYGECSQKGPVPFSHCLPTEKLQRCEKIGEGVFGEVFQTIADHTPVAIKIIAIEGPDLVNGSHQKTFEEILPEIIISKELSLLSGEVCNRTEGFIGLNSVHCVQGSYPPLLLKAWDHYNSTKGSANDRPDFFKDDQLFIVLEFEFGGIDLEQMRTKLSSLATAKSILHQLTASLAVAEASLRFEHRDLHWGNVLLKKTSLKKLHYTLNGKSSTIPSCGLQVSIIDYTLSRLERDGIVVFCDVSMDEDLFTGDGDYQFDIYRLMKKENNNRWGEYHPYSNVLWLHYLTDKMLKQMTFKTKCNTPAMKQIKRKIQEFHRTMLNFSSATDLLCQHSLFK

[2] = target: T1, Serine/threonine-protein kinase haspin (Homo sapiens); settings: at 10 µM
[3] = target: Tyrosine-protein kinase HCK (Homo sapiens) (UniProt P08631); settings: at 1 µM
Tyrosine-protein kinase HCK (Homo sapiens), sequence (P08631 2-526 limits assumed): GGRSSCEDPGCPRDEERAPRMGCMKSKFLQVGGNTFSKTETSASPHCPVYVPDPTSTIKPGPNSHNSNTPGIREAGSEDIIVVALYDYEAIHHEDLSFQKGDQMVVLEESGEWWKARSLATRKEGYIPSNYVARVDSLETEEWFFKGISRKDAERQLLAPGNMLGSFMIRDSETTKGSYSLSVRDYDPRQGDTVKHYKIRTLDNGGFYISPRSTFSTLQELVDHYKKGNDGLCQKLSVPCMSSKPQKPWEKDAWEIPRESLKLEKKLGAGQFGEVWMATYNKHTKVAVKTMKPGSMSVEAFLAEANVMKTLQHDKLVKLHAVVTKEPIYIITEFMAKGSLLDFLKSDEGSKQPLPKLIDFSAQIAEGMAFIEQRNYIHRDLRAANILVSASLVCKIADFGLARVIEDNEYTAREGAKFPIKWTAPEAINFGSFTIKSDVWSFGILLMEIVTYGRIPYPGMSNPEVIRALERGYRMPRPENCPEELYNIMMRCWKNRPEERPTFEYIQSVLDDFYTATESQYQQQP

[4] = target: Tyrosine-protein kinase HCK (Homo sapiens) (UniProt P08631); settings: at 10 µM
[5] = target: Tyrosine-protein kinase HCK (Homo sapiens) (UniProt P08631); settings: at 1 µM; remark: listed apart in the source
[6] = target: Tyrosine-protein kinase HCK (Homo sapiens) (UniProt P08631); settings: at 10 µM; remark: listed apart in the source
[7] = target: Protein kinase C eta type (Homo sapiens) (UniProt P24723); settings: at 1 µM
Protein kinase C eta type (Homo sapiens), sequence (P24723 whole entry): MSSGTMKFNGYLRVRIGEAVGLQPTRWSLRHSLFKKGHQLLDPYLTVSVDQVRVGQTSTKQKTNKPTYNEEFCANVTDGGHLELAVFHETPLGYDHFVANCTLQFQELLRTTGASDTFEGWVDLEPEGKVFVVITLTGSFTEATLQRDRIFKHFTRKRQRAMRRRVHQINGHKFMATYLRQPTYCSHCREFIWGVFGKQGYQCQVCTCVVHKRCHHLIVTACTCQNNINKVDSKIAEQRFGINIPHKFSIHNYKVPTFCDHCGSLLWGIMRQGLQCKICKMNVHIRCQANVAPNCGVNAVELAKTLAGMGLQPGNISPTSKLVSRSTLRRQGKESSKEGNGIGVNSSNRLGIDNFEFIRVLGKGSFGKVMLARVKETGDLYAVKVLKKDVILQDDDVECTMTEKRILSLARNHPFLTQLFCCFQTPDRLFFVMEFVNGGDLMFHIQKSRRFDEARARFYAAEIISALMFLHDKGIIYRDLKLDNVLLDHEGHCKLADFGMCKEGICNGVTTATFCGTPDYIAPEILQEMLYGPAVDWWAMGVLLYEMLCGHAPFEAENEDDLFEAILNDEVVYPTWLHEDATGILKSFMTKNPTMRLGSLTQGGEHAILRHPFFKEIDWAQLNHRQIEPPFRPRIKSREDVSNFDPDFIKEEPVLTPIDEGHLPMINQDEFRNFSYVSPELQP

[8] = target: Protein kinase C eta type (Homo sapiens) (UniProt P24723); settings: at 10 µM
[9] = target: Protein kinase C theta type (Homo sapiens) (UniProt Q04759); settings: at 1 µM
Protein kinase C theta type (Homo sapiens), sequence (Q04759 whole entry, looked up): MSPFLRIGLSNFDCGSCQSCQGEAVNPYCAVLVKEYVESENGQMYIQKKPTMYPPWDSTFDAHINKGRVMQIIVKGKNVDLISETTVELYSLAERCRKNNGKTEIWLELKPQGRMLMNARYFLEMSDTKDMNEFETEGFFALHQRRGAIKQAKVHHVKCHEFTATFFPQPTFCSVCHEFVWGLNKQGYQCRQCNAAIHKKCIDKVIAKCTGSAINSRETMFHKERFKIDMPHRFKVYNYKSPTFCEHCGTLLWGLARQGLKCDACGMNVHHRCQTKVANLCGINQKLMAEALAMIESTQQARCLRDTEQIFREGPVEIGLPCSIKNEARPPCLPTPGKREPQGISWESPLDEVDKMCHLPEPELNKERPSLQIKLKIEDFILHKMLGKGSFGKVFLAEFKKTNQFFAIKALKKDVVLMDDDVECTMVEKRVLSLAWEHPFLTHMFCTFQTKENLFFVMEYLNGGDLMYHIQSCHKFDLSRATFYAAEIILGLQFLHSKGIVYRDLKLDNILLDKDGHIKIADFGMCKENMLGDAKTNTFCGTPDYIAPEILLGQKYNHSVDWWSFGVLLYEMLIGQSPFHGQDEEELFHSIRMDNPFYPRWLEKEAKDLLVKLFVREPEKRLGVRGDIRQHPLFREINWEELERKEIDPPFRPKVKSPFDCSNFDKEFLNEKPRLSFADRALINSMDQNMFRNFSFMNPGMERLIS

[10] = target: Protein kinase C theta type (Homo sapiens) (UniProt Q04759); settings: at 10 µM
[11] = target: T2, Protein kinase C iota type (Homo sapiens) (UniProt P41743); settings: at 1 µM
T2 sequence (whole entry): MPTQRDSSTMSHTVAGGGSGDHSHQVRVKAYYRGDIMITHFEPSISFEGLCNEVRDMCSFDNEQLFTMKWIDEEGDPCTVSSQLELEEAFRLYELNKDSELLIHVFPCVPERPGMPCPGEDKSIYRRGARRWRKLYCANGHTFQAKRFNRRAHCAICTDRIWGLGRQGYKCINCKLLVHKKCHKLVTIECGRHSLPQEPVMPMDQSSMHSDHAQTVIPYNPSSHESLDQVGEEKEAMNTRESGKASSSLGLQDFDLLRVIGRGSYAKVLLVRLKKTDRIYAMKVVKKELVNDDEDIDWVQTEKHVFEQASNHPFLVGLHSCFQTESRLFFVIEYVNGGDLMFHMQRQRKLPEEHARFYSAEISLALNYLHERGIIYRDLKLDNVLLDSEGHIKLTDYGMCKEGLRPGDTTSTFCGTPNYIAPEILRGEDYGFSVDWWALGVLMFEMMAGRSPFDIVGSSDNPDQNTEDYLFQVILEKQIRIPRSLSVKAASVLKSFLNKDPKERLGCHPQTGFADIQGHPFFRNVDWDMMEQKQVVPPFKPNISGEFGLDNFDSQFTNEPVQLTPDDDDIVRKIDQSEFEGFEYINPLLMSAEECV

[12] = target: T2, Protein kinase C iota type (Homo sapiens); settings: at 10 µM
[13] = target: T3, Serine/threonine-protein kinase D1 (Homo sapiens) (UniProt Q15139); settings: at 10 µM
T3 sequence (whole entry): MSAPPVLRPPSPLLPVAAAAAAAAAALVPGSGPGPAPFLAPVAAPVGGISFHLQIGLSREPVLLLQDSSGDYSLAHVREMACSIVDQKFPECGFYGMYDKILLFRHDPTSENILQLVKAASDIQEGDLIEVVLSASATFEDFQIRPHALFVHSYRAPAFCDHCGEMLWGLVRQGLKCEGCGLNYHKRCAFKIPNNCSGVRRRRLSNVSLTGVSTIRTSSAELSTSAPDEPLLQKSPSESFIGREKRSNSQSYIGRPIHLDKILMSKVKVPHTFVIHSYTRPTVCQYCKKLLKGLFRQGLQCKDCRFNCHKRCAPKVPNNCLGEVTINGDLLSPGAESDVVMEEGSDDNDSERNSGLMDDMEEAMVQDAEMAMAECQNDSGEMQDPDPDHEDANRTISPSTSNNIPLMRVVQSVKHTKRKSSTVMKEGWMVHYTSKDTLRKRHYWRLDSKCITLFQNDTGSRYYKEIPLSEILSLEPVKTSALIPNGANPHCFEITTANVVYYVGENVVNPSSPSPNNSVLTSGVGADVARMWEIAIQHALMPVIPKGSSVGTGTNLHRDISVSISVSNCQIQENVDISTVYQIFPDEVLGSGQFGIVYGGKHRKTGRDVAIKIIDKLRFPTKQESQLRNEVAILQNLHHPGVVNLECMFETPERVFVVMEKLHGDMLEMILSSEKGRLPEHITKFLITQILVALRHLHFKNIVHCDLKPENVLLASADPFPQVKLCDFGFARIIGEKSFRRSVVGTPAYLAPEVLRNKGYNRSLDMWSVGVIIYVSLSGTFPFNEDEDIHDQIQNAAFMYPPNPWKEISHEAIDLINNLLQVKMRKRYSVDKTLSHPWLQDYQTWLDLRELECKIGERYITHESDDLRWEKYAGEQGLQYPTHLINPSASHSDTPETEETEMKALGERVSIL

[14] = target: T4, Serine/threonine-protein kinase D2 (Homo sapiens) (UniProt Q9BZL6); settings: at 1 µM
T4 sequence (whole entry): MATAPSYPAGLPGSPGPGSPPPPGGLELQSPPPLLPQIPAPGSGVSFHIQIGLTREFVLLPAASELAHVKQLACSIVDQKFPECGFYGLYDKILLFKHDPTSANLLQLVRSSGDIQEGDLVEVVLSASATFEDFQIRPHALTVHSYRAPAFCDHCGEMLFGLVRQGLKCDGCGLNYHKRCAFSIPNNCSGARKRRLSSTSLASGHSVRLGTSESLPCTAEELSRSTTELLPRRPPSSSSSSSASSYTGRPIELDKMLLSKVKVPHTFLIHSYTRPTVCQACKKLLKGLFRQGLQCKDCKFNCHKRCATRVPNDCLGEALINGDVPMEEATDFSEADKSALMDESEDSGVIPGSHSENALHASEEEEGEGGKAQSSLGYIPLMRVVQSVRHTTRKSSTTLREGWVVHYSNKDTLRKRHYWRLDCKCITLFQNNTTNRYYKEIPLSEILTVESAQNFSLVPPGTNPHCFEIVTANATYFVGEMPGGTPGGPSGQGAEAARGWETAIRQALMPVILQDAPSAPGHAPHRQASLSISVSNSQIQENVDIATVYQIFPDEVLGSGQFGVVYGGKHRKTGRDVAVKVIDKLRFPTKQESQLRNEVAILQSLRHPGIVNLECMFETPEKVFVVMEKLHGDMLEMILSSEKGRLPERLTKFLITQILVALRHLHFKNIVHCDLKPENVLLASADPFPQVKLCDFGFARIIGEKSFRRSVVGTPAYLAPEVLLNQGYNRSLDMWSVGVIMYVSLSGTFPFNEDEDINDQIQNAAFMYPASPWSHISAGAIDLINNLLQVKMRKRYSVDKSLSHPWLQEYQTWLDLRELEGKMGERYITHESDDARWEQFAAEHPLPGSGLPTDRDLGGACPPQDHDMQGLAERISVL

[15] = target: T4, Serine/threonine-protein kinase D2 (Homo sapiens); settings: at 10 µM
[16] = target: Homeodomain-interacting protein kinase 3 (Homo sapiens) (UniProt Q9H422); settings: at 10 µM
Homeodomain-interacting protein kinase 3 (Homo sapiens), sequence (Q9H422 whole entry, looked up): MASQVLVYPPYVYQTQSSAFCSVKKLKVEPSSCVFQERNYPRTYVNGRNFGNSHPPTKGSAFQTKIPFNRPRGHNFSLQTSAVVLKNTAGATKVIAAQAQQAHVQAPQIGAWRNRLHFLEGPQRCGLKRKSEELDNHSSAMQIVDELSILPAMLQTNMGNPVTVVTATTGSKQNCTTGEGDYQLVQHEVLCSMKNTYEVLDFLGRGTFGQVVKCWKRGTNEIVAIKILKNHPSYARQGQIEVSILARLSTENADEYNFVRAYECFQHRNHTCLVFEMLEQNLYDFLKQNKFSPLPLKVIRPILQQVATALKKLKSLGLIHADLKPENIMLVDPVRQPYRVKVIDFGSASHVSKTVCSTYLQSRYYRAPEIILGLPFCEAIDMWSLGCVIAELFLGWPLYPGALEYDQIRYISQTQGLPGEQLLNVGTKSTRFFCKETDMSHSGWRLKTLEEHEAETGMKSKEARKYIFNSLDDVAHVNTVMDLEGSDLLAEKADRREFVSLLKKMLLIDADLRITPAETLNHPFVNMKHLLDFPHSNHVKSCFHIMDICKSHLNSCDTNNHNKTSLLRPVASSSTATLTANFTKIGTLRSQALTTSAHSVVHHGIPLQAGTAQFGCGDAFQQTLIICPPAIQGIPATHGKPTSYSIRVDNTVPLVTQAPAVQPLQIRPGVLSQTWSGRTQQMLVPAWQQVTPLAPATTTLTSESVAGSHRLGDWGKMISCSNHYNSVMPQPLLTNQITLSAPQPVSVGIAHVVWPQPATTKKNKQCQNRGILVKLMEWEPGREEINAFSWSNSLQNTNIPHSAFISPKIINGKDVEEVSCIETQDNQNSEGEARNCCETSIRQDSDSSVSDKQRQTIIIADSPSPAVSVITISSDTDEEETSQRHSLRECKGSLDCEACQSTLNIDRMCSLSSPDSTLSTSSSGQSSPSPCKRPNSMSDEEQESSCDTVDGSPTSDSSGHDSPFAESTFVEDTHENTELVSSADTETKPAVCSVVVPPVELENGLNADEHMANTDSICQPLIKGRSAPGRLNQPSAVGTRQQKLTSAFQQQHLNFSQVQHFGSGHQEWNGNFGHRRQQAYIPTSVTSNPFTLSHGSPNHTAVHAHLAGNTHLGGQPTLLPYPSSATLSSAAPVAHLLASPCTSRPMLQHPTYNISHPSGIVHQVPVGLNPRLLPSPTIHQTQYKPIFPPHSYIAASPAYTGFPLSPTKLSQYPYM

[17] = target: T5, Protein kinase C zeta type (Homo sapiens) (UniProt Q05513); settings: at 10 µM
T5 sequence (whole entry): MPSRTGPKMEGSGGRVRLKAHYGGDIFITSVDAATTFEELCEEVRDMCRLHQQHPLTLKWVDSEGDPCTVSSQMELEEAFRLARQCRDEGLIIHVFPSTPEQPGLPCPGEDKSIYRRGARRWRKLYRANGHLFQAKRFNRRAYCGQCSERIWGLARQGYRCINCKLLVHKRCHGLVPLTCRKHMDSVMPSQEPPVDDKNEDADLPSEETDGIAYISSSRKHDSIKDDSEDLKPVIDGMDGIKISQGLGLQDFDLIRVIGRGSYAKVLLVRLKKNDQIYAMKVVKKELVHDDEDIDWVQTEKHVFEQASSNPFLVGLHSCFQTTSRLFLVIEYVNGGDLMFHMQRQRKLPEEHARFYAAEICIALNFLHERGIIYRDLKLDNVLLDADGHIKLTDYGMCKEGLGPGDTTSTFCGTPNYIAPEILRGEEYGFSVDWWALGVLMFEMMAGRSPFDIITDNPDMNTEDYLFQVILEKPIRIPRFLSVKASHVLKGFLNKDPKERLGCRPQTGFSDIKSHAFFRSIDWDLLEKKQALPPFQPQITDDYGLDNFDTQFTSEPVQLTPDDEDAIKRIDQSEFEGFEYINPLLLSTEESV

[18] = target: T3, Serine/threonine-protein kinase D1 (Homo sapiens); settings: at 1 µM
[19] = target: Insulin-like growth factor 1 receptor (Homo sapiens) (UniProt P08069); settings: at 1 µM
Insulin-like growth factor 1 receptor (Homo sapiens), sequence (P08069 31-736 limits assumed): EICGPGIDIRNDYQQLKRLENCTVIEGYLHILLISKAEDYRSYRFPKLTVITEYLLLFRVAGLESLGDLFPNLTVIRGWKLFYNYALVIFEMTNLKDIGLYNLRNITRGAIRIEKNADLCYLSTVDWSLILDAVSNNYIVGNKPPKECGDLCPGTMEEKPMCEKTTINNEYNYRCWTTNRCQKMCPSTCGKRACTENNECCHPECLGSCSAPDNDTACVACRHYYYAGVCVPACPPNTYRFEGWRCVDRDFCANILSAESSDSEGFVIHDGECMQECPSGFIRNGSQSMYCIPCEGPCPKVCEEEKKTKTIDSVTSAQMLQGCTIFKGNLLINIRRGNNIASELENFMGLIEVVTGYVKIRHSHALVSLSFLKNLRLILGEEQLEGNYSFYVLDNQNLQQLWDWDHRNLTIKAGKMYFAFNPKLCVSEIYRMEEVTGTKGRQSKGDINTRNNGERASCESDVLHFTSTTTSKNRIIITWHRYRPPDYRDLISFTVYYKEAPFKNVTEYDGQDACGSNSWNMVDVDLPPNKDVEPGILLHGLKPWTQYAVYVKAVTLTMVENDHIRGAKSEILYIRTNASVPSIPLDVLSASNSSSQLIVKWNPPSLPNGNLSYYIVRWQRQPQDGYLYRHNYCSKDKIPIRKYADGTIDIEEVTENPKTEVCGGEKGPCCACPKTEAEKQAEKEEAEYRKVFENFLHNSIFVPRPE
Insulin-like growth factor 1 receptor (Homo sapiens), sequence (P08069 741-1367 limits assumed): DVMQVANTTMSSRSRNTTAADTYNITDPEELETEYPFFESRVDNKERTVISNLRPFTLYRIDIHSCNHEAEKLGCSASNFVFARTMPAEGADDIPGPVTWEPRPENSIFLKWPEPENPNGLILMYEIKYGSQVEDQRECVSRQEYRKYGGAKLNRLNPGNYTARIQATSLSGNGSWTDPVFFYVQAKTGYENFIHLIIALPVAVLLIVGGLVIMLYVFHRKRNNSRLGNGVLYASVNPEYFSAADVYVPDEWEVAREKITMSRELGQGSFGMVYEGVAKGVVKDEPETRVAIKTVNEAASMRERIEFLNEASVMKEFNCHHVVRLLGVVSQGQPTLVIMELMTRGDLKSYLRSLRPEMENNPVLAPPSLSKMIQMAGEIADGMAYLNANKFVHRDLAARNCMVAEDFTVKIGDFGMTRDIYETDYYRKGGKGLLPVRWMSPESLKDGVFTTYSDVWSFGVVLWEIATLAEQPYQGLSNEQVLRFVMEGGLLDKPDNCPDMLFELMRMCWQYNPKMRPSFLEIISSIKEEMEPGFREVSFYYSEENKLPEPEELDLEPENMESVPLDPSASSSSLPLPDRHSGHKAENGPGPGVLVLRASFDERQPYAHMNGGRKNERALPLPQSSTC

[20] = target: Insulin-like growth factor 1 receptor (Homo sapiens) (UniProt P08069); settings: at 10 µM

## Cc1cccc(-c2[nH]c(C(C)(C)C)nc2-c2ccc3c(c2)OCO3)n1
[1]
  residual activity: 92%
[2]
  residual activity: 75%
[3]
  residual activity: 94%
[4]
  residual activity: 79%
[5]
  residual activity: 102%
[6]
  residual activity: 99%
[7]
  residual activity: 84%
[8]
  residual activity: 80%
[9]
  residual activity: 96%
[10]
  residual activity: 95%
[11]
  residual activity: 85% (inactive)
[12]
  residual activity: 76%
[13]
  residual activity: 72%
[14]
  residual activity: 103%
[15]
  residual activity: 106%

## COc1cc2ncnc(N3CCN(C(=O)Nc4ccc(Oc5ccccc5)cc4)CC3)c2cc1OC
[16]
  residual activity: 102%
[1]
  residual activity: 79%
[2]
  residual activity: 82%
[3]
  residual activity: 79%
[4]
  residual activity: 71%
[5]
  residual activity: 91%
[6]
  residual activity: 85%
[17]
  residual activity: 116%
[7]
  residual activity: 98%
[8]
  residual activity: 74%
[9]
  residual activity: 94%
[10]
  residual activity: 108%
[11]
  residual activity: 90% (inactive)
[12]
  residual activity: 99%
[18]
  residual activity: 102%
[13]
  residual activity: 66%
[14]
  residual activity: 103%
[15]
  residual activity: 99%

## CN(C)c1ccc(/C=C2\C(=O)Nc3ccccc32)cc1
[16]
  residual activity: 94%
[1]
  residual activity: 83%
[2]
  residual activity: 46%
[3]
  residual activity: 76%
[4]
  residual activity: 32%
[5]
  residual activity: 102%
[6]
  residual activity: 77%
[19]
  residual activity: 146%
[20]
  residual activity: 139%
[17]
  residual activity: 101%
[7]
  residual activity: 102%
[8]
  residual activity: 93%
[9]
  residual activity: 117%
[10]
  residual activity: 85%
[11]
  residual activity: 92% (inactive)
[12]
  residual activity: 78%
[18]
  residual activity: 96%
[13]
  residual activity: 81%
[14]
  residual activity: 103%
[15]
  residual activity: 114%

## CN(C)CCCn1cc(C2=C(c3c[nH]c4ccccc34)C(=O)NC2=O)c2ccccc21
[16]
  residual activity: 35%
[1]
  residual activity: 43%
[2]
  residual activity: 12%
[3]
  residual activity: 74%
[4]
  residual activity: 54%
[5]
  residual activity: 113%
[6]
  residual activity: 84%
[19]
  residual activity: 127%
[17]
  residual activity: 16%
[11]
  residual activity: 74% (inactive)
[12]
  residual activity: 47%
[18]
  residual activity: 108%
[13]
  residual activity: 43%
[15]
  residual activity: 82%

## O=C1NC(=O)c2c1c1c3ccccc3[nH]c1c1[nH]c3cc(Br)ccc3c21
[16]
  residual activity: 89%
[1]
  residual activity: 99%
[2]
  residual activity: 72%
[3]
  residual activity: 69%
[4]
  residual activity: 56%
[5]
  residual activity: 97%
[6]
  residual activity: 78%
[19]
  residual activity: 87%
[20]
  residual activity: 91%
[17]
  residual activity: 88%
[7]
  residual activity: 72%
[8]
  residual activity: 89%
[9]
  residual activity: 80%
[10]
  residual activity: 91%
[11]
  residual activity: 102% (inactive)
[18]
  residual activity: 111%
[13]
  residual activity: 72%
[14]
  residual activity: 103%
[15]
  residual activity: 90%

## CC(=O)c1ccc(N2CCOCC2)cc1O
[16]
  residual activity: 98%
[1]
  residual activity: 78%
[2]
  residual activity: 39%
[3]
  residual activity: 84%
[4]
  residual activity: 74%
[5]
  residual activity: 97%
[6]
  residual activity: 107%
[19]
  residual activity: 148%
[17]
  residual activity: 106%
[7]
  residual activity: 92%
[8]
  residual activity: 84%
[9]
  residual activity: 109%
[10]
  residual activity: 102%
[11]
  residual activity: 84% (inactive)
[12]
  residual activity: 106%
[18]
  residual activity: 92%
[13]
  residual activity: 95%
[14]
  residual activity: 93%
[15]
  residual activity: 109%

## O=C1Nc2ccccc2/C1=C1/Nc2ccccc2/C1=N\OCCC(O)CO (configuration not stated)
[16]
  residual activity: 56%
[1]
  residual activity: 13%
[2]
  residual activity: 11%
[3]
  residual activity: 4%
[4]
  residual activity: 0%
[5]
  residual activity: 8%
[6]
  residual activity: 7%
[19]
  residual activity: 25%
[20]
  residual activity: 2%
[17]
  residual activity: 104%
[9]
  residual activity: 66%
[10]
  residual activity: 29%
[11]
  residual activity: 113% (inactive)
[18]
  residual activity: 73%
[13]
  residual activity: 32%
[14]
  residual activity: 101%
[15]
  residual activity: 76%
